Measured potencies and affinities stand elsewhere.
Key:
Klebsiella pneumoniae = settings: Concentration 20 uM; ASSAY_TEST Inhibition of Bacterial Growth; detection method Absorption (OD600); MEDIA CAMHB; plate type 384well; NBS; CORNING #3640; time 18 hr
Candida albicans = settings: 20 µM
Cryptococcus neoformans = settings: Concentration 20 uM; ASSAY_TEST Inhibition of Fungal Growth; detection method Resazurin; Absorption (OD600-OD570); plate type 384well; NBS; CORNING #3640

SMILES	Inhibition (Klebsiella pneumoniae)	Inhibition (Candida albicans)	Inhibition (Cryptococcus neoformans)
Cc1cccc(NC(=O)c2cc(S(=O)(=O)N(C)c3ccc(F)cc3)ccc2Cl)n1	14.02%	9.46%	-4.89%
COc1ccc(-c2cnc3ccc(NCc4ccc(S(N)(=O)=O)cc4)nn23)cn1	16.22%	4.45%	-9.08%
Cc1cc(Cl)ccc1NC(=O)CCc1ccc(S(=O)(=O)NCC(C)C)cc1	8.81%	1.81%	-9.04%
O=C(Cn1ccnc1[N+](=O)[O-])NCc1ccccc1 [BENZNIDAZOLE]	18.48%	2.82%	-2.09%
CCN(CC)CCCCCCNc1cc(OC)cc2c(C)ccnc12.Cc1ccc(S(=O)(=O)O)cc1	14.1%	2.19%	2.4%
COc1ccc(Nc2ccccc2NC(=O)c2ccc(O)nc2)cc1	-2.41%	1.42%	-7.76%
Cc1c[nH]c(CCNC(=O)c2cc(-c3ccc(Cl)cc3)cs2)n1	19.09%	2.87%	-12.96%
CS(=O)(=O)c1cccc(-c2cnc3[nH]cc(-c4ccc(CCC(=O)O)cc4)c3c2)c1	6.09%	11.3%	-4.04%
O=C(Nc1c(O)cccc1-c1nc2c(C(=O)O)cccc2o1)c1cc(-c2ccccc2)on1	-9.4%	3.49%	-10.86%
CNc1snc(C)c1C(=O)NCCOc1ccc(OC)cc1	10.83%	3.15%	1.78%
COc1ccc(CN2CCOc3ccc(C(C)(O)CN(C)C)cc3C2)cc1C (stereo unspecified)	16.19%	4.72%	-11.35%
CC(C)/N=c1\cc2n(-c3ccc(Cl)cc3)c3ccccc3nc-2cc1Nc1ccc(Cl)cc1 [CLOFAZIMINE]	13.39%	5.63%	-11.17%
Nc1ccc(C(=O)Nc2ccc(-c3nc4ccccc4o3)cc2)cc1	7.66%	15.1%	-12.24%
CN1CCC(NCc2cccc(-c3ccc(S(=O)(=O)NCc4ccccc4)cc3)c2)CC1	9.08%	3.63%	-7.83%
CC(C)n1ncc2c(C(=O)NCC(c3cccs3)N3CCOCC3)cc(-c3ccccc3)nc21 (stereo unspecified)	8.44%	4.59%	-15.65%
O=C1[C@@H](Oc2ccccc2)[C@@H](c2ccc(Cl)cc2)N1CCn1cnc2c(NCc3ccccc3)ncnc21	2.13%	33.5%	-6.99%
COC(=O)c1c(NC(=O)c2c(F)c(F)c(F)c(F)c2F)sc2c1CCCCC2	11.31%	6.8%	-13.49%

Reference: ChEMBL document CHEMBL4513149, “CO-ADD screening of MMV (CH) - MMV compounds” (2021)
